For twelve compounds, composite z-score results are on record in PubChem BioAssay.

The subject of the test is PRMT1 (protein arginine N-methyltransferase 1). Description: PRMT1 binders on small-molecule microarrays, primary screen, biochemical, small-molecule microarray, 635 nm fluorescence (AID 1088). The note with it: small-molecule microarray binding, higher = more signal.
Regarding `O=C1CCCC(C2=CCCCC2=O)C1` (configuration not stated), the composite z-score was determined as 0.0732.
Take `Cn1c(=O)n2n(c1=O)[C@H]1[C@H](O)[C@@H]3O[C@@H]3C(=NOCc3ccccc3)[C@H]1CC2`: the composite z-score is 0.241.
Take `CO[C@H](C1CCCCC1)[C@H](C)C=CCC(=O)OCCCc1ccccc1`: the composite z-score is -0.53.
`COC(=O)[C@H](C)NC(=O)CCC1CC(OC(=O)NCc2ccc3c(c2)OCO3)CC2(CCCC(COC(=O)NCC(c3ccccc3)c3ccccc3)O2)O1` (some centres not stated) showed a composite z-score of 1.55.
`O=c1n(-c2ccccc2)c(=O)n2n1CC[C@@H]1C(=NOCc3ccccc3)[C@H]3O[C@H]3[C@@H](O)[C@@H]12` gave a composite z-score of -0.955.
`COC(=O)[C@H]1[C@@H](O)[C@@]2(O)c3ccccc3O[C@@]2(c2ccccc2)[C@@H]1c1ccccc1` registered a composite z-score of -0.701.
With `COC(=O)CC=C[C@@H](C)[C@@H](C=NOC(C)CN1CCCc2nc(C)c(C)cc21)OC` (some centres not stated) the figure was 0.356; with `COC(=O)[C@H](C)NC(=O)CCC1CC(OC(=O)NCCc2ccc(F)cc2)CC2(CCCC(COC(=O)NCc3cccc(C(F)(F)F)c3)O2)O1` (some centres not stated), 0.292.
To `Cc1ccc(S(=O)(=O)N[C@H]2COC(=O)CC=C[C@H](C)[C@@H](NS(=O)(=O)c3ccc(C)cc3)COC(=O)CC=C[C@@H]2C)cc1` belongs 0.405.
With `CON=C1[C@H]2CCn3c(=O)n(-c4ccccc4)c(=O)n3[C@H]2[C@H](O)[C@@H]2O[C@H]12` the figure was 0.887; with `C#CCCCON=C1C[C@@H](O)[C@@H](O)[C@@H]2[C@@H]3C(=O)N(C(C)(C)C)C(=O)[C@@H]3CC[C@@H]12`, -0.227.
`CO[C@H]1COC(=O)CC=C[C@@H](C)[C@H](NS(=O)(=O)c2ccc(C)cc2)COC(=O)CCC[C@@H]1C` registered a composite z-score of 1.1.
